Rab9 promoter act: activates the Rab9 promoter; hit rate 2.8% among 320,000; Potency, µM (titrated, usually from 9.22 µM), hits mostly activators; Huh7 Rab9 promoter-luciferase reporter, luminescence, 24 h; note: nearly all actives have a fitted effect of over 60% in size
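Measured in stably transfected Huh7 cells bearing a Rab9 promoter–luciferase construct: 24 h compound treatment at 37 °C, followed by luminescence detection.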
NPC1 promoter act: activates the NPC1 promoter | Potency, µM (highest dose often 9.22 µM), actives largely listed as activators | hit rate 2.4% among 320,000 | AID 485313 | Huh7 NPC1 promoter luciferase reporter, 24 h; note: nearly all actives have a fitted effect of over 60% in size
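Quantitative HTS used a cell-based reporter: Huh7 cells stably bearing the NPC1 promoter upstream of luciferase were treated with compounds for 24 h, and promoter activation was read as luminescence.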
ELG1 repair inh: blocks ELG1-dependent DNA repair in HEK293T cells; HEK293T ELG1-luciferase reporter, luminescence, 16 h; DNA damage induced by 5-fluorouridine; Potency, µM (highest dose often 46.1 µM), actives largely listed as inhibitors; hit rate 2.3% among 330,000; note: nearly all actives have a fitted effect of over 55% in size
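Reporter activity after DNA damage by 5-fluorouridine is monitored. Compound-treated cells incubate 16 hr at 37 °C, then ONE-Glo is added for 30 min before luminescence reading.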
ELG1 genotox: induces genotoxicity in HEK293T cells with luciferase-tagged ELG1; Potency, µM (doses to about 46 µM), usual class: activators; HEK293T ELG1-luciferase reporter, luminescence, 16 h; hit rate 1.3% among 330,000; note: nearly all actives have a fitted effect of over 60% in size
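Cells (2,000/well) expressing the ELG1-luciferase fusion are dosed by pin tool and kept 16 hr at 37 °C, 5% CO2. Signal comes from ONE-Glo luciferase reagent after 30 min at room temperature.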
FLuc modulator: firefly luciferase modulation, counter-screen for miR-21 project. hit rate 6.9% among 360,000. P08659. purified FLuc, Km substrates, luminescence inhibition. Potency, µM (titrated, usually from 57.5 µM), hits mostly inhibitors; note: nearly all actives have a fitted effect of over 55% in size
Target sequence (P08659 whole entry, looked up): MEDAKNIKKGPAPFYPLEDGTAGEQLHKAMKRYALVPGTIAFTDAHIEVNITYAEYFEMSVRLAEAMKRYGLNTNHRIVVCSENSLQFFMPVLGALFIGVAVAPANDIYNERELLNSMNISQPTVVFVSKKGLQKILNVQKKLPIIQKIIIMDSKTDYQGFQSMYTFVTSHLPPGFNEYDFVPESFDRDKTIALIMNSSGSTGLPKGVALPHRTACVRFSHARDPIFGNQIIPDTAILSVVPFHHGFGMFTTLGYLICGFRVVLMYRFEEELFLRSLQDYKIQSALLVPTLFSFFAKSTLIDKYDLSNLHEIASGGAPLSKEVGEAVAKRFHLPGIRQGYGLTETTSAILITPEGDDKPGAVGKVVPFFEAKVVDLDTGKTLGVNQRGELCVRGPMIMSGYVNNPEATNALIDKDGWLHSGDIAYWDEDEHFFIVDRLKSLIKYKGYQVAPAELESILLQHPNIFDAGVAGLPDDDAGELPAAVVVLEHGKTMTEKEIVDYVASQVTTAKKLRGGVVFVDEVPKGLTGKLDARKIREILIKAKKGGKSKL
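Purified P. pyralis luciferase (10nM final) with 10uM D-luciferin and 10uM ATP (Km levels) in 50mM Tris acetate pH 7.5, 10mM Mg acetate, 0.01% Tween-20, 0.05% BSA; qHTS 6-point titration, ~60 µM downward; luminescence read.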
SMN2 splice up: enhancers of SMN2 splice variant expression. HEK293 SMN2-luciferase splicing reporter, luminescence, 30-36 h. Potency, µM (doses to about 46.1 µM), actives largely listed as activators. hit rate 2.8% among 210,000. AID 1458; note: nearly all actives have a fitted effect of over 55% in size
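HEK293 cells carry an SMN2 […]–luciferase reporter in which exon 7 inclusion puts luciferase in frame. Cells were plated 10-12 h before compound addition, then incubated 30-36 h at 37C. ONE-Glo luminescence was read; sodium butyrate at 4.5 mM final served as control.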
Hits are given with their value; 0 = inactive; ? = inconclusive; - = no result given. An excerpt weighted towards active compounds, which were near 9.3% of everything screened. Calls come from the whole dose curve; as a rule, active = well fitted curve in the direction sought with a large enough effect; inconclusive = small, poorly fitted or top-dose-only effect, or another doubt; inactive = no such curve, though single readings can be large; an effect the other way counts as inactive or inconclusive.

SMILES | Rab9 promoter act | NPC1 promoter act | ELG1 repair inh | ELG1 genotox | FLuc modulator | SMN2 splice up
Cc1ccc(-c2cc(C(=O)NC3=NCCS3)c3ccccc3n2)cc1C | 0 | 0 | ? | 0 | 0.849µM | 14.1µM
COc1ccc(-c2ccc(-c3noc(-c4ccccc4)n3)c(OC)n2)cc1 | 0 | 0 | ? | ? | 0 | 0
N#Cc1ccsc1NC(=O)c1cccc([N+](=O)[O-])c1 | 0 | 0 | 5.8µM | 0 | 0 | 0
C/C(N)=C(/C#N)C(=O)CSc1nc2ccc(C)cc2[nH]1 | 1.1µM | 1.4µM | ? | ? | 4.8µM | 10µM
Cc1ccccc1NC(=O)Cn1c(=O)n(Cc2ccc3c(c2)OCO3)c(=O)c2ccc(C(=O)NC3CCCCC3)cc21 | - | - | - | - | 0 | 0
Cn1cc(C(=O)NC2CCCCC2)c(=O)c2cc(S(=O)(=O)N3CCCC3)ccc21 | 0 | 0 | 0 | 0 | 0 | 11.2µM
CC(=O)c1cccc(NC(=O)Nc2ccc(C(=O)N3CCOCC3)cc2)c1 | 0 | 0 | 10µM | 0 | ? | 0
Cc1ccc(NC(=O)CCSCCC(=O)Nc2ccc(C)c(C)c2)cc1C | 0 | 0 | 0 | 0 | 17µM | 0
COc1ccc2cc(-c3ccccc3)ncc2c1 | 0.45µM | 0.56µM | ? | 2.9µM | 0.54µM | -
Cc1cc(C)c2oc(-c3ccc(C)c(NC(=S)NC(=O)/C=C/c4ccco4)c3)nc2c1 | 0 | 0 | 0 | 0 | ? | 0
Fc1ccc(/C=N/NC(=S)Nc2cccnc2)cc1F | 0 | 0 | ? | 0 | 0 | 0
Fc1cccc(Cn2ccc(-c3ccc4c(c3)OCO4)n2)c1 | 0 | 0 | ? | 0 | 21µM | ?
Cn1cccc1/C=C1\SC(=Nc2ccccc2)NC1=O | 0 | 0 | ? | 23µM | 9.5µM | -
CCN(CC)S(=O)(=O)c1cc(C(=O)Nc2cc(C)on2)ccc1Cl | 0 | 0 | 16.4µM | 0 | 0 | -
Cc1ccc(NC(=O)Cn2cnc3c(oc4ccccc43)c2=O)cc1Cl | - | - | - | - | 0 | -
Nc1[nH]nc2c1NN(c1ccc(Cl)cc1Cl)N2 | 0 | ? | ? | ? | 12µM | ?
Nc1ccc2ncccc2c1 | 0 | 0 | ? | 0 | 0 | ?
Cc1cc(O)c(C(=O)/C=C/c2ccccc2Br)c(=O)o1 | 0 | 0 | ? | 0 | ? | -
CC(=O)c1ccc(NC(=O)c2cc(-c3ccc4c(c3)OCO4)on2)cc1 | - | - | - | - | 0 | 0
O=C(Nc1ccccc1)c1csc(-c2ccccc2)n1 | 0 | 0 | ? | 0 | 21.3µM | 0
CCc1ccc(NC(=O)/C(C#N)=C/c2cn(CC(=O)O)c3ccccc23)cc1 | 0 | 0 | 0 | 0 | ? | 0
COc1ccc(S(=O)(=O)c2cnc3ccc(Cl)cc3c2N2CCCCC2C)cc1 (configuration not stated) | - | - | - | - | 0 | 0
CCN1C(=O)C(CC(=O)Nc2ccc(OC)cc2)N(CCc2ccccc2F)C1=S (configuration not stated) | 0 | 0 | 16µM | 0 | 0 | -
Cc1cccc2[nH]c(-c3ccc(NC(=O)c4ccco4)cc3)nc12 | 1µM | 2.2µM | ? | ? | 4.8µM | 14µM
CC(O)CNc1nc2sc3c(c2c(=O)n1Cc1ccco1)CCCCC3 (configuration not stated) | 0 | ? | ? | 0 | 17µM | -
O=C(c1ccc(S(=O)(=O)Nc2ccc(F)cc2)cc1)N1CCN(c2ccccn2)CC1 | 0 | 0 | 16µM | 0 | 0 | 0
CN(C)/C=C/C(=O)c1ccc(F)cc1 | 0 | 0 | 0 | 0 | 0 | 0
CCn1c(SCC(=O)Nc2ccc(-c3nc4ccc(C)cc4s3)cc2)nnc1-c1ccccc1 | 0.63µM | ? | ? | ? | ? | 0.56µM
COc1ccc(C2CC(c3ccc(OC)cc3O)=NN2C(=O)c2ccccc2)cc1 (configuration not stated) | 0 | 0 | 0 | 0 | 0 | -
O=C(NNc1nc(-c2ccccc2)cs1)c1ccccc1 | 0 | 0 | ? | 0 | ? | 0
